Screening results: PubChem, several laboratories
BoNT F protease = inhibitors of Botulinum neurotoxin F light chain protease. Multiplex microsphere protease cleavage assay, flow cytometry. inhibition, % at 10 µM. 0.22% of 360,000 active. AID 588497; in the data active = inhibition above about 35%, passing the limit was not always enough; inconclusive = no clear call, values can overlap the other calls
PriA SSB inh = blocks PriA binding to SSB C-terminal tail; AlphaScreen SSBct-PriA binding, biotinylated peptide; AID 1272365; inhibition, % at 33 µM; 0.6% of 430,000 active; in the data active = inhibition mostly above about 37%, no sharp cut-off; inactive = mostly below about 20%
Anthrax LF prot = anthrax lethal factor protease inhibition. inhibition, % at 10 µM. AID 588501. 0.12% of 360,000 active. P15917. multiplex microsphere protease cleavage assay, LF
Target sequence (P15917 whole entry, looked up): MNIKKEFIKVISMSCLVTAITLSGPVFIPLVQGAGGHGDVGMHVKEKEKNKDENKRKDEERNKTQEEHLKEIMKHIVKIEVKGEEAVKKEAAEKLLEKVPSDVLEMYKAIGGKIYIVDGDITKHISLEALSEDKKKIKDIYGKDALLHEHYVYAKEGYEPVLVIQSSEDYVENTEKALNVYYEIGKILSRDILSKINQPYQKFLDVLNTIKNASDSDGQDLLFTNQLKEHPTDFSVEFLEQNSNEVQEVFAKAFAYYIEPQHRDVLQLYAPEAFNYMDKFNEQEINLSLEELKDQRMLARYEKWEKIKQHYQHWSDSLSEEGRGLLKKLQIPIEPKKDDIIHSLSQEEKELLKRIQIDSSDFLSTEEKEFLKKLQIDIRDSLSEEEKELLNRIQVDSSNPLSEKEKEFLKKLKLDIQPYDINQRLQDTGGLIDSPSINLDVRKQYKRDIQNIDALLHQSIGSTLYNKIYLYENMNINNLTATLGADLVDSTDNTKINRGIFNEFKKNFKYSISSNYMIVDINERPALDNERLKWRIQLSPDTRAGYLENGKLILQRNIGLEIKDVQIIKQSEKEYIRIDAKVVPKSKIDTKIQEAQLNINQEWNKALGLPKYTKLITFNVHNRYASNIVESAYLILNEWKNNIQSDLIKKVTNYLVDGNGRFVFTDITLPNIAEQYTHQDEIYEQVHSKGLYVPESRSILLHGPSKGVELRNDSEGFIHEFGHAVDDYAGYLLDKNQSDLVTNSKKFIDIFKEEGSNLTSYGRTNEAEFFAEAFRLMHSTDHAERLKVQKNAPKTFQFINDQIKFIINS
Autofluor counter = counter-screen for toxin protease inhibitors: compound fluorescence; compound autofluorescence counterscreen, microsphere flow cytometry; stronger effect = higher value; fluorescence intensity (test concentration not listed); 3.1% of 360,000 active; in the data active = fluorescence intensity above about 16000; inconclusive = no clear call, values can overlap the other calls
BoNT A protease = inhibitors of Botulinum neurotoxin A light chain protease; multiplex microsphere protease substrate cleavage, flow cytometry; inhibition, % at 10 µM; 0.17% of 360,000 active; AID 588499
Each line names hits and unclear results; the compound was inactive in the other large screens. Compounds with a hit are over-represented: about 3.1% of the library has one in this group of screens. Rule as the data show it, unless noted: active = inhibition above about 30%; inconclusive = no clear call, values can overlap the other calls; inactive = below that.

O=C(Nc1ccncc1)Nc1cccc(C(F)(F)F)c1	none
O=C(c1cc(-c2cccnc2)nc2ccc(Cl)cc12)N1CCC2(CC1)OCCO2	none
Cc1ccc(N2CC(NC(=O)NCCCn3ccnc3)CC2=O)cc1C (stereo not given)	PriA SSB inh 51 (no result: BoNT F protease, Anthrax LF prot, Autofluor counter, BoNT A protease)
COCCn1c(C)cc(C2=NNC(=Nc3ccccc3)SC2)c1C	none
CN(C)S(=O)(=O)c1ccc(NC(=O)CN2CCOCC2)cc1	none
Cc1cccnc1NC(=O)C12CCC(C)(C(=O)O1)C2(C)C (stereo not given)	Autofluor counter 22033
O=C(CN1CCN(c2nccn2-c2ccccc2F)CC1)Nc1cccc(F)c1	none (no result: BoNT F protease, Anthrax LF prot, Autofluor counter, BoNT A protease)
O=C(Nc1cccc([N+](=O)[O-])c1)c1ccc2nc(N3C(=O)CCC3=O)sc2c1	Autofluor counter 21930, BoNT A protease inconclusive
COc1cc(/C=C\C(=O)NCc2cc(-c3ccc(C)cc3)on2)cc(OC)c1OC	none (no result: BoNT F protease, Anthrax LF prot, Autofluor counter, BoNT A protease)
Cc1nnc(SCC(=O)Nc2ccc3c(c2)OCO3)c2c1cnn2-c1ccc(F)cc1	none (no result: BoNT F protease, Anthrax LF prot, Autofluor counter, BoNT A protease)
Cc1cc(OCC(=O)O)c2c3c(c(=O)oc2c1)CCCC3	none
COc1cc2c(c(OC)c1)C(c1cccc(OC)c1OC)CC(=O)N2 (stereo not given)	PriA SSB inh 115
Cc1ccc(N2CC(C(=O)NCCCn3ccnc3)CC2=O)cc1 (stereo not given)	Autofluor counter 16950
OCc1ccnc(-c2ccccn2)n1	PriA SSB inh 89 (no result: BoNT F protease, Anthrax LF prot, Autofluor counter, BoNT A protease)
c1ccc(-c2ccnc(-c3ccccn3)n2)nc1	PriA SSB inh 146 (no result: BoNT F protease, Anthrax LF prot, Autofluor counter, BoNT A protease)
CN1CCN(C2CCCCCC2)CC1	Autofluor counter 23426
CCOCCOC(=O)CCSc1n[nH]c(=O)[nH]c1=O	none
Cc1nc(-c2cccnc2)sc1C(=O)Nc1ccc(Cl)cc1	none
COc1ccc(NS(=O)(=O)c2ccc(-n3nnc4ccccc43)c([N+](=O)[O-])c2)cc1	Autofluor counter 21241
Cc1ccc(-c2csc3nnc(SCC(=O)NCc4ccc5c(c4)OCO5)n23)cc1	none
COc1cc(NC(=O)C[C@@H](CC(=O)O)c2cccs2)ccc1N1CCCC1=O	none (no result: BoNT F protease, Anthrax LF prot, Autofluor counter, BoNT A protease)
CC(C)CCNC(=O)CN(CCCN1CCOCC1)C(=O)Cn1nnc(-c2ccc(F)cc2)n1	Autofluor counter 22173
CCN(CC)c1ccc2cc(-c3nc4ccccc4n3C)c(=O)oc2c1	Autofluor counter 16417
CCCn1c2c(c(O)c(C(=O)Nc3ncccc3C)c1=O)CCCC2	Autofluor counter 22788
CCCCN(CCCC)S(=O)(=O)c1ccc(NC(=O)Cc2cccs2)cc1	Autofluor counter 23090
O=C(Nc1ccc(F)cc1)Nc1ccc(Nc2ccc(-n3cccn3)nn2)cc1	none (no result: BoNT F protease, Anthrax LF prot, Autofluor counter, BoNT A protease)
O=S(=O)(c1ccc(Cl)cc1)[C@H]1CCN(S(=O)(=O)CCOc2ccccc2)C1	none (no result: BoNT F protease, Anthrax LF prot, Autofluor counter, BoNT A protease)
O=S(=O)(c1ccc(F)cc1)N1CCC(n2cnc3ccccc32)CC1	none
COc1cc(NC(=O)CCC(=O)O)nc(OC)n1	none
c1ccc(-c2cccc(-c3ccccn3)n2)nc1	PriA SSB inh 104
O=C(c1ccccc1Br)N1CCN(Cc2nncn2C2CCCCC2)CC1	none (no result: BoNT F protease, Anthrax LF prot, Autofluor counter, BoNT A protease)
CCOC(=O)c1c(C)c(C(=O)NCc2cccnc2)c(C)n1CC	Autofluor counter 20195, BoNT A protease inconclusive
COC(=O)c1cn(C(=O)c2ccccc2F)nc1N	Autofluor counter 21604
O=C(O)C1CCCCC1C(=O)Nc1ccc(F)cc1F (stereo not given)	Autofluor counter 20999
CC(=NCc1cccnc1)c1c(O)n(C2CCCCC2)c(=O)[nH]c1=O	Autofluor counter 22369, BoNT A protease inconclusive
Cc1ccnc(N2C(=O)OC(C)(C)C2(C)O)c1 (stereo not given)	Autofluor counter 16787
O=S(=O)(c1ccccc1)N1CCN(C(=S)NC2CCCC2)CC1	none
Cn1nc(C(=O)NCc2ccccc2)c2ccccc2c1=O	none
CSCCC(NC(=O)OC(C)(C)C)C(=O)NC(C(=O)NC(CC(C)C)C(N)=O)C(C)C (stereo not given)	BoNT F protease 72
Cc1ccc(-c2cn3c(CC(=O)Nc4cccc(C)c4C)csc3n2)cc1	none (no result: BoNT F protease, Anthrax LF prot, Autofluor counter, BoNT A protease)
COc1cc(C(=O)N2CCC(NC(=O)C(Cc3ccc(C(C)C)cc3)NC(C)=O)CC2)cc(OC)c1OC (stereo not given)	none
O=C(CSc1nnc2scc(-c3ccccc3)n12)Nc1ccc2c(c1)OCCO2	Autofluor counter 16931, BoNT A protease inconclusive
CCOC(=O)c1oc2ccccc2c1CN1CCOCC1	Autofluor counter 21460
CCOC(=O)CN(C(=O)CSc1nnc(CNc2ccc(F)cc2)o1)c1ccccc1	none
O=C(Nc1cnccn1)C1c2ccccc2Oc2ccccc21	Autofluor counter 19665
Cc1ccc(SCc2nc3ccccc3n2CC(=O)Nc2c(C)cccc2C)cc1	Autofluor counter 22196
Cc1ccc(-n2c(N)c(C(N)=O)sc2=S)c(C)c1	Autofluor counter 18506
COc1cc(NC(=O)Nc2ccccc2)c(OC)cc1NC(=O)CN1CCCCC1	PriA SSB inh 42
Cc1ccc(-n2nc(C)cc2NC(=O)COc2cc(C)cc3oc(=O)c4c(c23)CCC4)cc1	Autofluor counter 22051
COC(=O)Nc1nc2ccccc2[nH]1	none
Cc1ccc(-c2nnc(N3CCN(C(=O)COc4ccccc4)CC3)c3ccccc23)cc1	Autofluor counter 16269
CCC(C)(C(=O)NC1CCCC1)N(Cc1ccco1)C(=O)Cc1cccs1 (stereo not given)	none
CCc1nnc(NC(=O)c2cc(Cl)ccn2)s1	PriA SSB inh 81
Fc1ccc(COCC2CCN(Cc3ccccn3)CC2)cc1	none (no result: BoNT F protease, Anthrax LF prot, Autofluor counter, BoNT A protease)
CCOc1ccc(/C=C/[N+](=O)[O-])c2ccccc12	BoNT A protease 47
COc1c2ccc(C(=O)N3C4CCC3CC(S(=O)(=O)c3ccccc3)C4)cc2nn1C (stereo not given)	none (no result: BoNT F protease, Anthrax LF prot, Autofluor counter, BoNT A protease)
COc1ccc(C)c2sc(NC(=O)c3cccc(SC)c3)nc12	none (no result: BoNT F protease, Anthrax LF prot, Autofluor counter, BoNT A protease)
COc1ccccc1[C@H](CNC(=O)c1ccccc1C(F)(F)F)OC	none (no result: BoNT F protease, Anthrax LF prot, Autofluor counter, BoNT A protease)
Cc1ccc(-c2ccc(=O)n([C@@H](C)C(=O)NCc3ccncc3)n2)cc1	none (no result: BoNT F protease, Anthrax LF prot, Autofluor counter, BoNT A protease)
CCOc1ccccc1-n1c(SCC(=O)N2CCCc3ccccc32)nnc1-c1cccnc1	none
CCC(c1nc2ccccc2c(=O)n1CCN1CCOCC1)N1C(=O)c2ccccc2C1=O (stereo not given)	Autofluor counter 20159
N[C@@H](C(=O)O)c1cccnc1	none (no result: BoNT F protease, Anthrax LF prot, Autofluor counter, BoNT A protease)
COc1ccc(Nc2ccccc2)c(C)c1	Autofluor counter 22653
CS(=O)(=O)N1CCC(C(=O)NCC2(O)CCCC2)CC1	none (no result: BoNT F protease, Anthrax LF prot, Autofluor counter, BoNT A protease)
COc1ccc(OC)c(CCNC(=O)CS(=O)(=O)Cc2nc(-c3ccc(C)cc3)oc2C)c1	Autofluor counter 23969
CCC(=NCc1ccco1)c1c(C(F)(F)F)[nH]n(-c2nc3ccccc3s2)c1=O	none
